WT yeast gro inh = growth inhibition of WT strain, primary screen, mitochondrial fusion inhibitor project, WT and mutant strains, chemical genetic; mitochondrial fusion phenotypic screen; inhibition, % at 10 µM; 190,000 tested, 2.1% active; in the data active = inhibition above about 58%; tested in S. cerevisiae
ROMK mod = ROMK potassium channel modulators, primary screen, cell-based, thallium flux, MLSMR library; Tet-inducible ROMK, thallium flux fluorescence; actives lie on both sides; B-score at 10 µM; 130,000 tested, 2% active; AID 1918, 2009;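 active = signal ratio slope over the read window, or its plate-corrected B-score, at least 3 SD from the plate mean, either direction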;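 also: B-score of the F/F0 ratio slope over 7 to 12 s after thallium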
Calpain2 inh = inhibitors of pig calpain II, primary screen, biochemical, fluorogenic peptide substrate, 1536-well. purified calpain II, 30 min. inhibition, % at 16 µM. 220,000 tested, 0.37% active;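 active = inhibition above about 50%, limit read from the data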
KCC2 mod = KCC2 cotransporter modulators, thallium flux, primary screen, cell-based, HEK293 KCC2, FluoZin-2 fluorescence, MLSMR; KCC2 cells, thallium flux FluoZin-2 fluorescence; B-score of Tl+ flux slope (higher = more flux/activation; lower = inhibition) at 10 µM; 190,000 tested, 2.2% active; AID 1456, 2008;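 active = thallium flux slope and its plate-corrected score both differing from the plate sample mean at a set confidence after two filtering rounds, in either direction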;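 also: slope of fluorescence scaled to starting intensity during 10 to 20 s after thallium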
L major viab = Leishmania major promastigote growth inhibition, primary screen; Leishmania major promastigotes, resazurin fluorescence viability; inhibition, % at 10 µM; 200,000 tested, 9% active; in the data active = inhibition above about 50%;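 also: promastigotes grown with compound for 44 hours at 28 °C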
ROMK retest = ROMK channel modulator hit retest, confirmation, cell-based, thallium flux, duplicate, resupplied hits | shares compounds with ROMK mod | fluorescence ratio; stronger effect = lower value | normalized thallium flux (F/F0 slope) at 10 µM | 3,000 tested, 54% active;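 active = Flux at 10 µM at least 3 SD below or above vehicle control mean in one or both replicates; inconclusive = no clear call, values can overlap the other calls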
* = called active by the depositor; i = inactive; u = inconclusive; x = not tested or not shown. Rows were chosen to be rich in hits. Some 12% of all compounds tested hit in one or more screens of this group.

SMILES | WT yeast gro inh | ROMK mod | Calpain2 inh | KCC2 mod | L major viab | ROMK retest
CCC(C)(C)c1ccc(OCCCC[n+]2cccc(C)c2C)c(C(C)(C)CC)c1 | x | x | 25 | x | x | 0.037*
CCOC(=O)c1c(C)[nH]c(C(=O)COC(=O)c2ccc(O)cc2O)c1C | x | x | 6 | 2.3 | x | 0.078
Cc1ccc(/C=C2\SC(=S)N(CCCC(=O)Nc3ccccn3)C2=O)cc1 | -12 | x | 1 | 1.5 | 0 | 0.074
N#C/C(=C/c1ccc(N2CCCCCC2)o1)c1cccc(F)c1 | 2 | -2.9* | 17 | -0.59 | 20 | 0.057*
O=C(COc1ccc(NS(=O)(=O)c2ccc(F)cc2)cc1)N1CCOCC1 | -10 | -0.75 | -12 | -0.027 | 1 | x
Cn1cccc1C(=O)c1cccc([N+](=O)[O-])c1 | -2 | -0.47 | 28 | 1 | -6 | x
CCOc1ccccc1C(=O)NCC(=O)OCC(=O)NCCc1ccc(S(N)(=O)=O)cc1 | -6 | -2.8* | 24 | 2.2 | -3 | 0.085
COc1ccc(C(=O)NCc2c(CC(C)C)oc(C)c2C(=O)O)cc1 | -18 | x | -23 | -0.46 | -6 | 0.076
CC(C(=O)O)N1C(=O)c2ccccc2C1=O (centres undefined) | -20 | 2.9* | -23 | 0.3 | -5 | 0.078
COc1ccc(/C=C(\C#N)C(=O)OCC(=O)N2CC(C)OC(C)C2)cc1 (centres undefined) | -7 | 0.44 | -20 | 0.62 | -4 | x
Cn1cccc1/C=C1\SC(=Nc2cccc(O)c2)NC1=O | x | -2.3* | 15 | -2.3 | x | 0.075
COC(=O)c1ccc(C2OCC(C)(C)CO2)cc1 | -11 | -0.017 | -17 | 0.76 | -5 | x
CCCCn1c(=N)n(CC(O)COc2ccccc2)c2ccccc21 (centres undefined) | 33 | -3.7* | 19 | 0.03 | 55* | u
COc1ccc(C(=O)Nc2cc(C(C)=O)c(/C=C/N(C)C)oc2=O)cc1 | -4 | x | -1 | -2.1 | -3 | 0.037*
O=C(CC1CCOCC1)Nc1ccc(Cl)c(Cl)c1 | 8 | 0.2 | -16 | 0.024 | 0 | x
COc1ccc(C2(O)CCN(CCCCOc3ccccc3)CC2)cc1 | 32 | -4.6* | 19 | -0.54 | 95* | 0.061*
CCN1CCN(CC(O)COCc2cc(OC)c(OC)c(OC)c2)CC1 (centres undefined) | -1 | -0.15 | -4 | 0.13 | -3 | x
COc1ccc(CCNC(=O)Cn2cccc2C(=O)c2ccccc2C)cc1OC | -6 | 0.12 | -3 | -0.7 | 1 | x
COc1ccc(C(=O)CCC(=O)O)c(C)c1 | 4 | 4.3* | -26 | x | -5 | 0.083
CCn1c(SCC(=O)Nc2ccccc2N2CCCCC2)nc2c1c(=O)n(C)c(=O)n2C | 20 | x | 4 | -0.2 | 38 | 0.074
Oc1ccccc1-c1nc(NCCN2CCOCC2)c2ccccc2n1 | 36 | -3.7* | 9 | x | 49 | 0.073
CCOC(=O)c1cn(Cc2c(C)c(C)c(C)c(C)c2C)nn1 | -6 | x | -6 | -0.0073 | 1 | x
O=c1[nH][nH]c(=O)n1-c1ccccc1 | 4 | -0.57 | -5 | -1.4 | -7 | x
COc1ccccc1CNC(=O)c1cn(C)c2ccc(S(=O)(=O)N3CCCCC3)cc2c1=O | -8 | -0.009 | -34 | 1.3 | 4 | x
Cc1ccc(NC(=S)N2CCC(c3ccccc3)C2)c(Cl)c1 (centres undefined) | 42 | 0.0098 | 15 | -2 | 13 | x
SMILES | WT yeast gro inh | ROMK mod | Calpain2 inh | KCC2 mod | L major viab | ROMK retest
CCN(CC(=O)NCCC1=CCCCC1)S(=O)(=O)c1ccccc1 | x | x | 17 | -0.028 | x | x
CCCCOC(=O)Nc1cc(C(=O)OC)ccc1C(=O)OC | 8 | 3.8* | x | -0.46 | -3 | 0.073
COc1ccc(/C=N/NC(=O)c2ccc(COc3ccccc3Cl)o2)cc1 | 2 | x | -223 | -2 | -3 | x
Cc1ccc2c(n1)sc1c(N)ncnc12 | 5 | 4.6* | -66 | x | -3 | 0.092
N#C/C(=C\c1cccc([N+](=O)[O-])c1)C(=O)NCC1CCCO1 (centres undefined) | 25 | -11* | 33 | -1.2 | 31 | 0.042*
O=c1c2ccccc2c(-c2ccccc2)nn1-c1cc(Cl)cc(Cl)c1 | x | x | 2 | -0.77 | x | 0.077
O=C(NCCCOc1cccc(CN2CCCCC2)c1)c1ccc(Cl)c(Cl)c1 | -11 | -3.5* | 5 | 0.54 | 66* | 0.057*
CC(C)=CCOc1ccc2ccc(=O)oc2c1 | 7 | x | -121 | 0.067 | -7 | x
CCCC(=O)N1CCN(c2ccc(NC(=O)c3cccs3)cc2)CC1 | -14 | 2.7* | -17 | -0.048 | 0 | 0.086
c1ccc(CSc2n[nH]c(-c3ccco3)n2)cc1 | -2 | 2* | -12 | -0.25 | 1 | 0.073
COc1ccc(/C=C/C(=O)OCC(=O)Nc2ccc(Cl)cn2)cc1 | -2 | -0.19 | 4 | -0.025 | -4 | x
Cc1nc2c(-c3ccc(F)cc3)c(C)nn2c(C)c1CCC(=O)Nc1ccc(F)cc1F | x | -0.0054 | -41 | 0.38 | x | x
O=C1CC(c2ccc(OCCCCCOc3ccc(C4CC(=O)NC4=O)cc3)cc2)C(=O)N1 (centres undefined) | -2 | -3.5* | -2 | -0.51 | -2 | 0.06*
O=c1[nH]c(Nc2ccccc2)cc2ccccc12 | -2 | -3.3* | i | x | 30 | 0.064*
CN(C)c1cccc(NC(=O)c2ccco2)c1 | -11 | 2.6* | 18 | 0.5 | 2 | 0.077
COc1ccc(C(C)=O)cc1COC(=O)c1ccc(S(=O)(=O)N(C)C)cc1 | -7 | x | 20 | 0.11 | 12 | x
CCCCNC(=O)CNC(=S)N(Cc1ccccc1)Cc1cccnc1 | 4 | -0.74 | 8 | 0.5 | 16 | x
N#CC(C#N)=C1C=CC=CN1/C(=C\c1ccccc1Cl)C(=O)c1ccccc1 | 67* | -5.6* | -86 | -2.3 | -2 | 0.041*
O=C(Nc1nnc(SCc2cccc3ccccc23)s1)C1COc2ccccc2O1 (centres undefined) | -10 | x | -37 | -0.36 | -5 | x
CCOc1ccccc1C1C(C(=O)OC)=C(N)OC2=C1C(=O)CCC2 (centres undefined) | -3 | x | -21 | 1 | -6 | 0.079
CCOc1ccc2nc(SCC(=O)Nc3ccc(S(=O)(=O)N4CCCC4)cc3)c(C)cc2c1 | x | x | 26 | -0.18 | x | x
O=[N+]([O-])c1ccc(S(=O)(=O)N2CCN(Cc3c[nH]c4ccccc34)CC2)cc1 | 9 | -2.7* | -8 | 0.16 | 11 | 0.056*
O=C(NC1=NCCS1)c1ccccc1OCc1ccccc1Cl | 79 | -0.23 | -18 | -0.97 | 11 | x
O=C(CSc1nnc(Cc2cccs2)n1Cc1ccco1)Nc1ccc(Cl)cc1Cl | 21 | -2.9 | 2 | x | 4 | x
Cc1ccc(C)c(NC(=O)/C(C#N)=C/c2ccc(Sc3nncn3C)c([N+](=O)[O-])c2)c1 | -3 | -3.1* | -30 | -0.32 | 0 | 0.06*
O=C(O)c1ccc(N2C(=O)c3ccc(C(=O)c4cccc([N+](=O)[O-])c4)cc3C2=O)cc1 | 8 | 2.2* | 27 | -1.6 | 1 | 0.088

High-throughput results as filed in PubChem BioAssay.
